# In PubChem BioAssay AID463117 (University of Pittsburgh Molecular Library Screening Center, 2010):
# Some of the results follow. Activity calls are given as the source filed them.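 The calls were made as follows: active = mean protection from necroptosis of at least 50% over duplicate tests; inactive = mean protection below 50%.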
# Experiment: rescue of L929 cells from caspase-blocker death – duplicate runs, confirmation (AID 463117);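 also: 0% = cells with zVAD alone and 100% = vehicle cells without zVAD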
# Settings: L929 zVAD-induced necroptosis rescue, ATP luminescence, 24 h; at 10 µM; active compounds read high
smiles,measurement,value
COC(=O)N1C(c2ccccc2)C1c1ccccc1 (stereo unspecified),activation (protection from necroptosis),91.7% (active)
